This note sets out measurements from PMC10726135, “HNF4α isoforms regulate the circadian balance between carbohydrate and lipid metabolism in the liver”.

In all, about 18,000 sequences were measured (“log2 normalized intensity”: median about 0.39, highest 2% from about 6.6 on). This excerpt belongs to a sample that is enriched for the highest values.

In the experiment the target is T1, HNF4alpha2 (COS-7 nuclear extract) (Homo sapiens, UniProt P41235 1-474).
T1 sequence: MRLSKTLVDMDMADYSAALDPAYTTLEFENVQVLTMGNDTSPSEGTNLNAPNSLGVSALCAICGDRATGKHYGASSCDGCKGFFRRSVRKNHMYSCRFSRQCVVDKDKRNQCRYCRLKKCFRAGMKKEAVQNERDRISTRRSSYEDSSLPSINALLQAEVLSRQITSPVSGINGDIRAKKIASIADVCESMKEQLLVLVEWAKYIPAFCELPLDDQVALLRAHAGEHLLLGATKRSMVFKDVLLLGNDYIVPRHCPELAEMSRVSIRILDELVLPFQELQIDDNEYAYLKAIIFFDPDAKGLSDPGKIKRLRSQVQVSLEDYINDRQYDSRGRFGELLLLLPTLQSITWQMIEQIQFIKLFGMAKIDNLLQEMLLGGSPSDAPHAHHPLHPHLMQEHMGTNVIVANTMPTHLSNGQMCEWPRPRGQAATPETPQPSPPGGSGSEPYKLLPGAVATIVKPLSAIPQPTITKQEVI
Description: protein-binding microarray; COS-7 nuclear extract on double-stranded Agilent 4x180k PBM; binding buffer, salt, pH and temperature not given in the material; high values mean tight binding. To be noted: chain copies: 2; label: 3' end of strand 1 on the slide; dsDNA, one strand shown. Summed up:
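The binding signal is Agilent software's gProcessedSignal after background correction and normalization. Arrays were a custom Agilent SurePrint G3 4x180k design of double-stranded ~60-nt oligonucleotides with ~44,000 test sequences in quadruplicate, probed with nuclear extracts of COS-7 cells transiently expressing a human HNF4α isoform. Scans were made at 2-µm resolution on an Agilent G2565CA scanner.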
As for “CAGTGGTAATGGAGCTGAAACTATAAACTTGCCTAGGGAGATTAGAGTATCGGTCGA”, the binding signal was determined as -0.653 log2 normalized intensity.

For “TGAGACATTTTGTCTTTTCTCCCCTGACTAGCCTAGGGAGATTAGAGTATCGGTCGA”, the binding signal amounted to 2.63 log2 normalized intensity. Under “TTAGCCCAGTGAGACCCATTTTGGACTTTGGCCTAGGGAGATTAGAGTATCGGTCGA” stands 6.34 log2 normalized intensity; under “ACCTCCTGGGCCCAAGTGCTCCTCCCCATCGCCTAGGGAGATTAGAGTATCGGTCGA”, 3.37 log2 normalized intensity; under “TTCCATTGAAGCAGAGTGTCCCATATCACAGCCTAGGGAGATTAGAGTATCGGTCGA”, 0.724 log2 normalized intensity. Under “TTGGAGAATGCCTTTTGTGTAGGAGTACACGCCTAGGGAGATTAGAGTATCGGTCGA” stands 1.7 log2 normalized intensity; under “GATAAGCGTATTTCAACCTTTGATCTATAAGCCTAGGGAGATTAGAGTATCGGTCGA”, 5.94 log2 normalized intensity; under “ATTCTTTGCCATGACCTTTGAAGCCCAGAAGCCTAGGGAGATTAGAGTATCGGTCGA”, 4.66 log2 normalized intensity.

With “GAATTTGGACTTTGCACTAAAAGCCATGAGGCCTAGGGAGATTAGAGTATCGGTCGA”, the binding signal was found to be 5.86 log2 normalized intensity.

“TCAGAGGAATGTCTGACCAACCTGTCCAAAGCCTAGGGAGATTAGAGTATCGGTCGA”: the binding signal stood at 0.136 log2 normalized intensity.

Take “CTTCGTCCTGAGCAGTCCCTTCCCCCCTCCGCCTAGGGAGATTAGAGTATCGGTCGA”: the binding signal was 5.36 log2 normalized intensity. On to “AGAGCAGGAATTCTGATCTTTGACCTCTCCGCCTAGGGAGATTAGAGTATCGGTCGA”, for which the binding signal was determined as 7.34 log2 normalized intensity. Under “CTATTTCTGACCTTTGCACCAGAGATAATAGCCTAGGGAGATTAGAGTATCGGTCGA” stands 5.8 log2 normalized intensity; under “CCTCAATGCTATCTCCCAGTTCTTTTGACCGCCTAGGGAGATTAGAGTATCGGTCGA”, 2.52 log2 normalized intensity; under “GTTATCTAATGGAGAGGATGGGGACAAAGGGCCTAGGGAGATTAGAGTATCGGTCGA”, 1.47 log2 normalized intensity. Under “CTTGTCTTATCAGCAGGGTCTTTTTGACCTGCCTAGGGAGATTAGAGTATCGGTCGA” stands 4.38 log2 normalized intensity; under “ATACGATAATGTCAAACATCTTATATCAACGCCTAGGGAGATTAGAGTATCGGTCGA”, 0.675 log2 normalized intensity.

With “AAGCAATGGCTACCAAGGAGTGGACTGTTCGCCTAGGGAGATTAGAGTATCGGTCGA”, the binding signal stood at 1.7 log2 normalized intensity. Under “CTTCAAGTCAGTTGCATGCAACCTTTGTCCGCCTAGGGAGATTAGAGTATCGGTCGA” stands 5.67 log2 normalized intensity. Consider “AAGGCTGTCACACTGGCCTTTGCCCTCGCTGCCTAGGGAGATTAGAGTATCGGTCGA”, for which the binding signal was found to be 4.98 log2 normalized intensity. As for “TTTGCCAAAGCATAGCAAGAGTGACCTTTGGCCTAGGGAGATTAGAGTATCGGTCGA”, the binding signal turned out to be 6.6 log2 normalized intensity. In the case of “GGTGCTGATGTTAACACAAGTTATTACCGTGCCTAGGGAGATTAGAGTATCGGTCGA” it was 1.03 log2 normalized intensity; in that of “TTCCTCCCACTCTGACATCCCCCTTTCTCTGCCTAGGGAGATTAGAGTATCGGTCGA”, 3.26 log2 normalized intensity; in that of “GTTATCTATGGAACATGGACTTTGAACCTCGCCTAGGGAGATTAGAGTATCGGTCGA”, 10.3 log2 normalized intensity. For the sequence “CACTTACAAGTGTACAAAGGTCACTTCTGTGCCTAGGGAGATTAGAGTATCGGTCGA”, the binding signal is 6.32 log2 normalized intensity. In the case of “CACTGGGGTCATGGAGCTGGAGGGCAAAGGGCCTAGGGAGATTAGAGTATCGGTCGA” it was 3.25 log2 normalized intensity; in that of “TTGCCCTTCTTGGATGCCCTTCCCTAACCCGCCTAGGGAGATTAGAGTATCGGTCGA”, 2.66 log2 normalized intensity; in that of “AGCAGATGGCCAGCCTTTGGACTTTGAACTGCCTAGGGAGATTAGAGTATCGGTCGA”, 10.7 log2 normalized intensity. For the sequence “TTGCTTAAGCATAGCAAAAGTGACCTTTGCGCCTAGGGAGATTAGAGTATCGGTCGA”, the binding signal came out at 8.56 log2 normalized intensity. Under “AAGGTCAGCAAGCCTGGAGTTCTGATGTTCGCCTAGGGAGATTAGAGTATCGGTCGA” stands 0.534 log2 normalized intensity; under “AGGTACAAACATACTTAGGATTTTTGTGCCGCCTAGGGAGATTAGAGTATCGGTCGA”, 0.442 log2 normalized intensity. Regarding “TCAGCACTGAGAGATTACATTTGACTGAGGGCCTAGGGAGATTAGAGTATCGGTCGA”, the binding signal came out at -0.895 log2 normalized intensity. Under “TAAGTTTAAGTCCAGAAAAGACCAAAAAGGGCCTAGGGAGATTAGAGTATCGGTCGA” stands 0.39 log2 normalized intensity; under “TTGACCTTCTCTGTTAACCCTTTGCAGCCCGCCTAGGGAGATTAGAGTATCGGTCGA”, 2.61 log2 normalized intensity. Turning to “GCAGGGGATGCCCTTTGACCTCTGCTTCCTGCCTAGGGAGATTAGAGTATCGGTCGA”, the binding signal was 8.18 log2 normalized intensity. In the case of “TACAGAATTCTCATGGAGGACTTTGGCCTTGCCTAGGGAGATTAGAGTATCGGTCGA” it was 7.11 log2 normalized intensity; in that of “GTTCCGCGGTCCGCAGCGCTGGTGGCTGCAGCCTAGGGAGATTAGAGTATCGGTCGA”, -0.919 log2 normalized intensity. Under “CCCGGCAGCCCTGCTCCCCGCCTTGGCCTCGCCTAGGGAGATTAGAGTATCGGTCGA” stands 1.56 log2 normalized intensity. Consider “GTCTGCTGCCCAGACACACAATATTATGTTGCCTAGGGAGATTAGAGTATCGGTCGA”, for which the binding signal stood at -0.79 log2 normalized intensity. In the case of “TCTTTCAGTGTTGACCTTTGAACATTTCTTGCCTAGGGAGATTAGAGTATCGGTCGA” it was 8.04 log2 normalized intensity; in that of “GATCCTCCCACTTCAGCCTCCCGAGTAGTTGCCTAGGGAGATTAGAGTATCGGTCGA”, 2.81 log2 normalized intensity. Under “AGTCCAAAGGTCAGCCGGGGAAGGTGCAGGGCCTAGGGAGATTAGAGTATCGGTCGA” stands 5 log2 normalized intensity.
